Laboratory results from PubChem BioAssay (Tox21).
Values joined by “and” are separate entries in the source; they are usually repeats but may differ in a detail not shown here. Equal entries are not always repeated. Inconclusive results are not listed. The source holds several records for some structures; these can differ, active in one and inactive in another. Active and inactive are the calls of the source. Calls follow the shape of the dose curve; as a rule, active = well fitted curve in the direction sought with a large enough effect in the repeat runs; inconclusive = weak or mixed curves; inactive = no such curve, though single readings can be large; an effect the other way counts as inactive or inconclusive.

Legend:
[1] = A CellTox Green Cytotoxicity Assay to monitor cytotoxicity in HEK293 cells - 40 hour (AID 1224871); also: nearly all actives have a fitted effect of over 45% in size; as to cytotoxicity increase: % is scaled to controls: 0 for no effect and ±100 for the full control effect
In short: (§1)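 HEK293 cells premixed with CellTox Green dye were seeded at 600 cells/well and left 5 h at 37 C/5% CO2 before pin transfer of 23 nL compound in DMSO. Fluorescence from dye bound to dead-cell DNA was read during 40 h treatment.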

[2] = qHTS RealTime-Glo MT Cell Viability Assay in HEK293 cells - 16 hour (AID 1224872); also: nearly all actives have a fitted effect of over 50% in size; as to activity change, negative = cytotoxicity: top concentration of the series differs between compounds; % is scaled to controls: 0 for no effect and ±100 for the full control effect
In short: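 Reads taken at 0, 8, 16, 24, 32 and 40 h from the same wells. HEK293 cells (600/well) carried RealTime-Glo reagents from seeding, with compound added after a 5 h settle at 37 C.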

[3] = qHTS RealTime-Glo MT Cell Viability Assay in HepG2 cells - 8 hour (AID 1224873); also: nearly all actives have a fitted effect of over 55% in size; as to viability change, negative = cytotoxic: % is scaled to controls: 0 for no effect and ±100 for the full control effect
In short: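 HepG2 cells mixed with RealTime-Glo MT reagents (NanoLuc plus cell-permeant prosubstrate) were seeded at 600 cells/well, incubated 5 h at 37 C/5% CO2, then pinned with compounds in DMSO; nonlytic luminescence tracked viability during 40 h treatment.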

[4] = A CellTox Green Cytotoxicity Assay to monitor cytotoxicity in HEK293 cells - 24 hour (AID 1224875); also: nearly all actives have a fitted effect of over 45% in size; as to activity change: series mostly up to about 77 µM; % is scaled to controls: 0 for no effect and ±100 for the full control effect
In short: as §1

[5] = A CellTox Green Cytotoxicity Assay to monitor cytotoxicity in HepG2 cells - 16 hour (AID 1224876); also: nearly all actives have a fitted effect of over 45% in size
In short: (§2)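 HepG2 cells were seeded together with the CellTox Green dye at 600 cells/well, left 5 h at 37 C/5% CO2, then given compounds in DMSO. Fluorescence from dye bound to dead-cell DNA was read repeatedly over 40 h of treatment at 37 C.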

[6] = qHTS RealTime-Glo MT Cell Viability Assay in HepG2 cells - 32 hour (AID 1224877); also: nearly all actives have a fitted effect of over 55% in size
In short: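 HepG2 suspension premixed with RealTime-Glo reagents is plated at 600 cells per well and left 5 h at 37 C/5% CO2. Compounds in DMSO then go in, and bioluminescence reflecting viable cell number is recorded over 40 h.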

[7] = A CellTox Green Cytotoxicity Assay to monitor cytotoxicity in HepG2 cells - 24 hour (AID 1224878); also: nearly all actives have a fitted effect of over 45% in size
In short: as §2

[8] = A CellTox Green Cytotoxicity Assay to monitor cytotoxicity in HepG2 cells - 40 hour (AID 1224879); also: nearly all actives have a fitted effect of over 40% in size
In short: as §2

[9] = qHTS RealTime-Glo MT Cell Viability Assay in HEK293 cells - 0 hour (AID 1224880); also: nearly all actives have a fitted effect of over 45% in size
In short: (§3)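 HEK293 cells mixed with RealTime-Glo reagents (NanoLuc plus cell-permeant prosubstrate) at 600 cells/well, preincubated 5 h at 37 C/5% CO2, then given 23 nL compound in DMSO. Nonlytic luminescence from viable cells was read at 0, 8, 16, 24, 32 and 40 h.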

[10] = qHTS RealTime-Glo MT Cell Viability Assay in HEK293 cells - 40 hour (AID 1224874); conditions: RealTime-Glo luminescence; max response: stronger effect = lower value; also: nearly all actives have a fitted effect of over 50% in size
In short: as §3
Potency is read from the fitted curve at half-maximal effect.

CCCCCCCCNC(C)C(O)c1ccc(SC(C)C)cc1 (configuration not stated)
active: Potency [1] 16.9 µM | Potency [2] 10.7 µM | Potency [3] 21.3 µM | Potency [4] 16.9 µM | Potency [5] 16.9 µM | Potency [6] 13.4 µM | Potency [7] 16.9 µM | Potency [8] 15.1 µM

CC(NN)c1ccccc1 (configuration not stated)
inactive: cytotoxicity increase [1] -15.6% [at 15.8 µM] | activity change, negative = cytotoxicity [2] 0.13% [at 15.8 µM] | viability change, negative = cytotoxic [3] -0.527% [at 15.8 µM] | activity change [4] -7.33% [at 15.8 µM, stronger effect = higher value] | cytotoxicity increase [5] -2.37% [at 15.8 µM] | activity change, negative = cytotoxic [6] 1.72% [at 15.8 µM] | cytotoxicity [7] -5.39% [at 15.8 µM] | cytotoxicity increase [8] 0.373% [at 15.8 µM] | activity change, negative = cytotoxicity [9] -4.11% [at 15.8 µM]

O=C(O)c1cc(O)c2c(c1)C(=O)c1cccc(O)c1C2=O
inactive: Potency [1] | Potency [2] | Potency [3] | Potency [4] | Potency [5] | Potency [6] | Potency [7] | Potency [8] | Potency [9]

C[C@H]1[C@H]2CC[C@H]3[C@@H]4CC=C5C[C@@H](N(C)C)CC[C@]5(C)[C@H]4CC[C@]23CN1C
inactive: Potency [1] | Potency [2] | Potency [3] | Potency [4] | Potency [6] | Potency [8] | Potency [9]

CCOC(=O)O[C@]1(C(=O)OCCl)CC[C@H]2[C@@H]3CCC4=CC(=O)C=C[C@]4(C)[C@H]3[C@@H](O)C[C@@]21C
inactive: Potency [1] | Potency [2] | Potency [3] | Potency [4] | Potency [5] | Potency [6] | Potency [7] | Potency [8]

CCCCN1C(=O)[C@@H]([C@H](O)C2CCCCC2)NC(=O)C12CCN(Cc1ccc(Oc3ccc(C(=O)O)cc3)cc1)CC2
inactive: Potency [1] | Potency [2] | Potency [3] | Potency [4] | Potency [5] | Potency [6] | Potency [7] | Potency [8] | Potency [9]

CCOC(=O)/C=C(C)/C=C/C=C(C)/C=C/c1c(C)cc(OC)c(C)c1C
inactive: Potency [1] | Potency [2] | Potency [3] | Potency [4] | Potency [5] | Potency [6] | Potency [7] | Potency [8] | Potency [9]

Cc1cc(O)c2ccccc2c1O
active: Potency [1] 9.52 µM | Potency [2] 7.56 µM | Potency [3] 10.7 µM | Potency [4] 9.52 µM | Potency [5] 13.4 µM | Potency [6] 13.4 µM | Potency [7] 13.4 µM | Potency [8] 13.4 µM

COc1cc(-c2ccc(N=C=O)c(OC)c2)ccc1N=C=O
inactive: Potency [1] | Potency [2] | Potency [3] | Potency [4] | Potency [5] | Potency [6] | Potency [7] | Potency [8] | Potency [9]

C=C(C)C(=O)OCC[N+](C)(C)C
inactive: Potency [1] | Potency [2] | Potency [3] | Potency [5] | Potency [6] | Potency [7] | Potency [8] | Potency [9]

C[n+]1ccn(Cc2ccccc2)c1
inactive: Potency [1] | Potency [2] | Potency [3] | Potency [4] | Potency [5] | Potency [6] | Potency [7] | Potency [8] | Potency [9]

C[C@]12CCC(=O)C=C1CC[C@@H]1[C@@H]2[C@@H](O)C[C@@]2(C)[C@H]1CC[C@]2(O)C(=O)COC(=O)CCC(=O)O
active: Potency [9] 10.7 µM
inactive: Potency [1] | Potency [2] | Potency [3] | Potency [4] | Potency [5] | Potency [6] | Potency [7] | Potency [8]

CCCCCCCCCCCC(=O)NCCCN(C)C
active: Potency [1] 49 µM | Potency [2] 49 µM | Potency [10] 34.7 µM | Potency [4] 54.9 µM | Potency [5] 43.6 µM | Potency [6] 38.9 µM | Potency [7] 34.7 µM | Potency [8] 30.9 µM

CCCCCCCCCCCCCC[P+](CCCC)(CCCC)CCCC (tested in a mixture with another compound)
active: Potency [1] 15.6 µM | Potency [2] 8.76 µM | Potency [3] 19.6 µM | Potency [4] 17.5 µM | Potency [5] 19.6 µM | Potency [6] 19.6 µM | Potency [7] 15.6 µM | Potency [8] 13.9 µM
inactive: Potency [9]

CCCCCCCCOC(=O)c1ccc(O)cc1
inactive and 49 µM (active): Potency [8]
active: Potency [1] 38.8 µM and 49 µM | Potency [2] 27.4 µM | Potency [4] 43.5 µM and 43.6 µM
inactive: Potency [3] | Potency [6] | Potency [9]
inactive and 43.6 µM (active): Potency [5] | Potency [7]

O=C(Nc1ccc(Oc2ccc(Cl)cc2)c(Cl)c1)c1cc(I)cc(I)c1O
inactive: Potency [1] | Potency [2] | Potency [3] | Potency [4] | Potency [5] | Potency [6] | Potency [7] | Potency [8] | Potency [9]

O=C1c2ccccc2Cc2ccccc21
inactive: Potency [1] | Potency [2] | Potency [3] | Potency [4] | Potency [5] | Potency [6] | Potency [7] | Potency [8] | Potency [9]

O=c1cccccc1O
inactive: Potency [1] | Potency [2] | Potency [3] | Potency [4] | Potency [5] | Potency [6] | Potency [7] | Potency [8] | Potency [9]

O=C(N/N=C/c1ccccc1O)c1ccncc1
inactive: Potency [1] | Potency [2] | Potency [3] | Potency [4] | Potency [5] | Potency [6] | Potency [7] | Potency [8] | Potency [9]

CNc1ccc(O)cc1
active: Potency [1] 9.75 µM | Potency [2] 13.8 µM | Potency [3] 48.9 µM | Potency [8] 48.9 µM | Potency [9] 17.3 µM

O=c1[nH]cnc2nc[nH]c12
inactive: Potency [1] | Potency [2] | Potency [3] | Potency [4] | Potency [5] | Potency [6] | Potency [7] | Potency [8] | Potency [9]

Cc1onc(-c2ccccc2Cl)c1C(=O)N[C@@H]1C(=O)N2[C@@H]1SC(C)(C)[C@@H]2C(=O)O
inactive: Potency [1] | Potency [2] | Potency [3] | Potency [4] | Potency [5] | Potency [6] | Potency [7] | Potency [8] | Potency [9]

O=c1[nH]sc2ccccc12
active: Potency [1] 54.9 µM | Potency [2] 38.9 µM | Potency [3] 34.7 µM | Potency [6] 21.9 µM | Potency [7] 38.9 µM | Potency [8] 21.9 µM
inactive: Potency [9]

CNC(=O)c1ccccc1
inactive: Potency [1] | Potency [2] | Potency [3] | Potency [4] | Potency [6] | Potency [7] | Potency [8] | Potency [9]

Nc1ccc2cc(S(=O)(=O)O)cc(O)c2c1N=Nc1ccccc1C(F)(F)F
inactive: Potency [1] | Potency [2] | Potency [3] | Potency [4] | Potency [5] | Potency [6] | Potency [7] | Potency [8] | Potency [9]

O=C(OCC1CO1)C1CCCCC1C(=O)OCC1CO1 (configuration not stated)
inactive: Potency [1] | Potency [2] | Potency [3] | Potency [4] | Potency [6] | Potency [7] | Potency [8] | Potency [9]

Cc1cc(N)c(S(=O)(=O)O)cc1Cl
inactive: Potency [1] | Potency [2] | Potency [3] | Potency [4] | Potency [5] | Potency [6] | Potency [7] | Potency [8] | Potency [9]

CCCCCCCCCCCCCCCCCC[N+](C)(C)Cc1ccccc1
inactive: Potency [9]
active: Potency [1] 19.7 µM | Potency [2] 17.5 µM | Potency [3] 49.5 µM | Potency [4] 24.8 µM | Potency [5] 44.1 µM | Potency [6] 35 µM | Potency [7] 24.8 µM | Potency [8] 19.7 µM

CS(=O)(=O)CCNCc1ccc(-c2ccc3ncnc(Nc4ccc(OCc5cccc(F)c5)c(Cl)c4)c3c2)o1
active: Potency [2] 19 µM | Potency [3] 23.9 µM | Potency [9] 0.674 µM
inactive: Potency [1] | Potency [4] | Potency [5]

Nc1ccccc1O
inactive: Potency [1] | Potency [2] | Potency [3] | Potency [4] | Potency [5] | Potency [6] | Potency [7] | Potency [8] | Potency [9]

CC(=O)OCC(C)OC(C)=O (configuration not stated)
inactive: Potency [1] | Potency [2] | Potency [3] | Potency [4] | Potency [5] | Potency [6] | Potency [7] | Potency [8] | Potency [9]

COc1c(C)c2c(c(O)c1C/C=C(\C)CCC(=O)O)C(=O)OC2
inactive: Potency [1] | Potency [2] | Potency [3] | Potency [4] | Potency [5] | Potency [6] | Potency [7] | Potency [8] | Potency [9]

O=C(c1ccc(O)cc1O)c1ccc(O)cc1O
inactive: Potency [1] | Potency [2] | Potency [3] | Potency [4] | Potency [5] | Potency [6] | Potency [7] | Potency [8] | Potency [9]

CCCCC(CC)COC(=O)c1ccccc1C(=O)O (configuration not stated)
inactive: Potency [1] | Potency [2] | Potency [3] | Potency [4] | Potency [5] | Potency [6] | Potency [7] | Potency [8] | Potency [9]

CC(C)CCCCCCCCCCCCCCC(=O)O
inactive: Potency [1] | Potency [2] | Potency [3] | Potency [4] | Potency [5] | Potency [6] | Potency [7] | Potency [8] | Potency [9]

CC1=C(/C=C/C(C)=C/C=C/C(C)=C/C=O)C(C)(C)CCC1
active: Potency [1] 38.7 µM | Potency [2] 19.4 µM | Potency [4] 38.7 µM | Potency [7] 54.6 µM | Potency [8] 48.7 µM
inactive: Potency [9]

Cc1c(C)c2c(c(C)c1O)CCC(C)(COc1ccc(CC3SC(=O)NC3=O)cc1)O2 (configuration not stated)
active: Potency [10] 43.6 µM
inactive: Potency [1] | Potency [3] | Potency [4] | Potency [5] | Potency [6] | Potency [7] | Potency [8] | Potency [9]

CCN1/C(=C/C=C/c2sc3ccccc3[n+]2CC)Sc2ccccc21
active: Potency [1] 9.28 µM | Potency [2] 1.04 µM | Potency [10] 0.0585 µM | Potency [7] 1.85 µM | Potency [8] 1.17 µM
inactive: cytotoxicity increase [5] -2.11% [at 15.8 µM] | activity change, negative = cytotoxicity [9] -8.36% [at 15.8 µM]

CCCCCCCC/C=C/CCCCCCCC1=NCCN1CCO
active: Potency [1] 30.9 µM | Potency [3] 43.6 µM | Potency [10] 19.5 µM | Potency [4] 24.5 µM | Potency [5] 21.9 µM | Potency [6] 15.5 µM | Potency [7] 13.8 µM | Potency [8] 12.3 µM
